GALK inh: qHTS Assay for Inhibitors of Human Galactokinase (GALK). Purified GALK, Kinase-Glo residual ATP luminescence. 270,000 compounds, 0.007% hits. P51570. Potency, µM (titrated, usually from 57.5 µM), for inactives: at the highest dose activity change, negative = inhibition, most hits filed as inhibitors; also: potency is read from the fitted curve at half-maximal effect; % is scaled to controls: 0 for no effect and ±100 for the full control effect
Target sequence (P51570 whole entry, looked up): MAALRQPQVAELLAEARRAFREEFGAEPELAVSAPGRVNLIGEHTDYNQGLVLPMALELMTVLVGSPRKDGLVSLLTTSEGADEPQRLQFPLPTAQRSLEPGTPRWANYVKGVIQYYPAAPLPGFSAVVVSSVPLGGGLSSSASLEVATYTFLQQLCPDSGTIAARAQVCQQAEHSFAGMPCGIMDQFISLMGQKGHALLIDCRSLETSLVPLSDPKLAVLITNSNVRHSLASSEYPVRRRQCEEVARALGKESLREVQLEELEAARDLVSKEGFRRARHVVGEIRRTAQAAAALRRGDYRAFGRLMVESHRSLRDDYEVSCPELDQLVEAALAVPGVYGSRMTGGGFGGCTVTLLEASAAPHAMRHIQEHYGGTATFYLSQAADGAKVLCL
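GALK at 5 nM final was combined with compound, 35 uM ATP and 100 uM galactose in HEPES pH8.0 with MgCl2 and DTT. The reaction ran one hour at room temperature before luminescent ATP detection.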
PI4K2A block: qHTS for small molecular inhibitors of PI4K2A; Phosphatidylinositol 4-kinase type 2-alpha (Homo sapiens), Q9BTU6; AID 1346378, 2018; activity change, negative = inhibition, % at 76.9 µM; 420,000 compounds, 0.13% hits; purified PI4K2A, ADP-Glo luminescence, 1 h; active compounds read low; in the data active = activity change below about -50%; inconclusive = mostly about -30% to -49%;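 also: -100% = wells without enzyme as full effect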
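In this quantitative HTS, ADP production by PI4K2A was quantified luminescently after 1 h at ambient temperature; 100 microM adenosine served as plate-quality control.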
HttQ103 aggreg: qHTS Multiplex Assay to Identify Dual Action Probes in a Cell Model of Huntington: Aggregate Formation (GFP); PC12 HttQ103-GFP aggregates, Acumen cytometry, 40 h; Potency, µM (highest dose often 46.1 µM), for inactives: at the highest dose activity change, negative = inhibition, hits mostly inhibitors; 220,000 compounds, 1.1% hits; also: potency is read from the fitted curve at half-maximal effect; % is scaled to controls: 0 for no effect and ±100 for the full control effect; nearly all actives have a fitted effect of over 60% in size
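Aggregate formation scored by laser-scanning cytometer (488 excitation, 500–530 emission) in lysed PC12 cells expressing Q103-GFP after 100 nM tebufenozide induction; library tested in dose series, with ATPLite reagent added in the multiplex.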
HTT ATP protect: qHTS Multiplex Assay to Identify Dual Action Probes in a Cell Model of Huntington: Cytoprotection (ATP); Potency, µM (doses to about 56.4 µM), inactives show cytoprotection (ATP increase), hits mostly activators; 230,000 compounds, 0.14% hits; PC12 HTT-Q103 induced, cytoprotection, ATP luminescence, 40 h; also: potency is read from the fitted curve at half-maximal effect; % of control where 0% means no effect; nearly all actives have a fitted effect of over 45% in size
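Quantitative HTS on tebufenozide-induced (100 nM) PC12 cells expressing HTTQ103 exon 1–GFP; compounds tested as a concentration series; survival measured via cellular ATP.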
* hit, by the source's call; ? = inconclusive; / = no result given; ! = repeats disagree; [ ] = another dose, or the depositor's remark. The full list was thinned out, with hits kept by preference. Unless noted, calls follow the shape of the dose curve; as a rule, active = well fitted curve in the direction sought with a large enough effect; inconclusive = small, poorly fitted or top-dose-only effect, or another doubt; inactive = no such curve, though single readings can be large; an effect the other way counts as inactive or inconclusive.

SMILES | GALK inh | PI4K2A block | HttQ103 aggreg | HTT ATP protect
OCCN1CCN(c2ncnc3ccc(Br)cc23)CC1 | 3% | -3 | 4.5µM* | 13%
Cc1ccccc1N1CCN(Cc2c[nH]c3ccccc23)CC1 | 3% | 4 | 22µM* | -53%[10 µM]
Cc1cnc(CNc2nc(-c3ccc(C(=O)N(C)C)cc3)nc3ccccc23)cn1 | / | / | / | -48%
COc1cccc(/C=N/Nc2snc(SC)c2C#N)c1O | / | -7 | 11µM* | /
CN(C)c1ccc(C=c2c3cc([N+](=O)[O-])ccc3n3c2cc(-c2ccccc2)[n+]3C)cc1 | / | -51* | / | /
COC1=C(Br)C(=O)c2ncccc2C1=O | / | -55* | / | /
CCOC(=O)C1=C(CC)Nc2ccccc2N/C1=N\S(=O)(=O)c1cc(Br)ccc1Br | 0% | -2 | 18µM* | -29%
CCN(CC)S(=O)(=O)c1cccc(C(=O)N/N=C/c2ccc(O)c(O)c2O)c1 | 2% | -1 | -16% | 18%[0.074 µM]
COc1ccc(C(C(=O)N(C)C2CCCC2)N(Cc2ccc(F)cc2)C(=O)c2sccc2Cl)cc1OC (stereo unspecified) | / | -5 | / | /
Cc1ccc(Nc2c(-c3ccccn3)nc3ccc(C)cn23)cc1 | -1% | 3 | 11µM* | -44%[10 µM]
CCN(Cc1ccncc1)Cc1nc(Cc2ccccc2Cl)no1 | -1% | 4 | 18µM* | -12%
Cc1cc(C([O-])=C(C(=S)Nc2ccc(F)cc2)[n+]2ccccc2)c(C)n1-c1ccc(F)cc1 | / | -5 | / | /
COc1ccc(OC)c(C2/C(=C(/O)c3cnn(-c4ccccc4)c3C)C(=O)C(=O)N2CCN(C)C)c1 (stereo unspecified) | -2% | -1 | 10µM* | -14%
COc1ccc(-c2cc3c(nn2)-c2ccccc2C3=O)cc1 | 14% | -56* | -6% | -81%[10 µM]
COc1ccc(NC(=O)CSc2nc(NS(=O)(=O)c3ccccc3)cc(=O)[nH]2)cc1 | -2% | -53* | -3% | -19%[10 µM]
O=C(c1ccc(Br)cc1)c1cc2ccc(O)cc2oc1=O | 4% | 0 | / | /
CCC(C(=O)OCCN1CCOC(c2ccccc2)C1C)c1ccccc1 (stereo unspecified) | / | 4 | / | /
CCOc1cc(CNCc2ccncc2)cc(Br)c1OCc1ccccc1F | -1% | 3 | 10µM* | -56%
CCc1c(C)sc2nc(C(C)C)nc(SCC(=O)N3CCc4ccccc4C3)c12 | 0% | 2 | 3.5µM* | -3%[10 µM]
Cn1c(=O)c2c(nc(NCc3ccco3)n2C/C=C/c2ccccc2)n(C)c1=O | 6% | -5 | 10µM* | ?
Cc1ccc(C2CC(=O)Oc3ccc(C(C)(C)C)cc32)cc1 (stereo unspecified) | / | / | / | 28µM*
Cc1cc(C(=O)N/N=C/c2cc(Cl)cc([N+](=O)[O-])c2O)c2ccccc2n1 | / | 3 | 16µM* | 0%[10 µM]
O=C(CO)[C@@H](O)[C@H](O)[C@@H](O)CO | / | 2 | / | /
CC(=O)Nc1sc(N/N=C\c2ccc(O)cc2)nc1-c1cccs1 | 0% | -1 | 44%[9.22 µM] | 8%[10 µM]
CCCCCCCCNC(=O)C1CSCCS(=O)(=O)N1Cc1ccccc1 (stereo unspecified) | / | -6 | / | /
SMILES | GALK inh | PI4K2A block | HttQ103 aggreg | HTT ATP protect
O=C(Nc1ccccc1)c1ccccc1NS(=O)(=O)c1ccc(Cl)s1 | -5% | 3 | 1% | 9%[10 µM]
O=C(NCc1ccco1)c1cc2ccc(O)cc2oc1=O | 25% | -76* | / | -31%
CCC(=O)N1CCN(c2ccc(NC(=O)c3ccc([N+](=O)[O-])o3)cc2Cl)CC1 | 1% | -2 | 20µM* | 0.63µM*
CN(Cc1ccccc1)c1ccc2nnc(-c3ccccc3)n2n1 | / | -2 | 35µM* | /
Cc1cc(C(=O)CSc2ncnc3ccccc23)c(C)n1C1CC1 | / | 0 | / | /
CCCCCCNC(=O)C1CSCCS(=O)(=O)N1Cc1ccc(F)cc1 (stereo unspecified) | / | -2 | / | /
CCN(CC)S(=O)(=O)c1cccc(C(=O)N/N=C(\C)c2ccc(O)cc2O)c1 | 2% | 2 | 4µM* | -105%
CCCCNC(=O)c1cc2c(-c3ccc(Cl)cc3)nn(C)c2s1 | 1% | 8 | -11% | -17%
O=C(CNC(=O)c1ccccc1Cl)N/N=C/c1ccc([N+](=O)[O-])s1 | 1% | -4 | 11µM* | 14%[10 µM]
C=C1[C@@H]2CC[C@H]3[C@]4(C)[C@@H](O)CC[C@@](C)(C(=O)OC)[C@H]4C[C@H](O)[C@]3(C2)[C@H]1O | / | 2 | / | /
COc1ccc(C(=O)C(CN2CCOCC2)c2ccccc2)cc1 (stereo unspecified) | 0% | 38 | / | 22µM*
C#Cc1ccc(-c2ccccc2F)cc1 | / | 0 | / | /
O=C(NCc1ccco1)c1ccccc1NS(=O)(=O)c1ccc(Cl)s1 | -2% | -8 | 18µM* | -18%
Fc1ccc(CN(Cc2ccccc2)C(c2cccs2)c2nnnn2C2CCCCC2)cc1 (stereo unspecified) | -4% | 6 | 25µM* | -2%
Cc1ccc(CN2CCSc3ccc(C(=O)N4CCN(c5ncccn5)CC4)cc32)cc1 | -3% | -6 | 16µM* | -61%
N[C@H](CS(=O)O)C(=O)O | / | / | / | 6%[1.9 µM]
N#Cc1cccc(-n2nnnc2-c2ccc3c(c2)OCO3)c1 | -3% | 0 | 3% | 2%
N#Cc1c(NC(=O)c2ccccc2Cl)n(Cc2ccccc2)c2nc3ccccc3nc12 | -8% | -50* | ? | -18%[10 µM]
CCCc1[nH]nc2c1C(c1ccccc1OC)C(C#N)=C(N)O2 (stereo unspecified) | -3% | 2 | 5% | 0%[10 µM]
O=C(N1CCOCC1)N1CCN(c2ccccc2F)CC1 | 2% | -62* | 10% | 6%
COc1ccc(C(=O)N(C)[C@H]2C[C@H]3c4[nH]c5cccc(-c6ccccc6)c5c4CCN3C[C@H]2[C@H](C)O)cc1 | / | -2 | / | /
CN(C)S(=O)(=O)c1cccc(C(=O)N/N=C\c2ccnc3ccccc23)c1 | / | -7 | / | /
Cc1cnc(C(=O)Nc2ccccc2F)cn1 | 2% | -21 | 11%[9.22 µM] | -19%
COC(=O)[C@]12C=CCN1[C@H](c1ccc(OC)c(OC)c1)c1c(c3ccccc3n1S(=O)(=O)c1ccc(C)cc1)C2 | / | -3 | / | /
CCC(NC(=O)Nc1nnc(C(F)(F)F)s1)(C(F)(F)F)C(F)(F)F | -2% | -6 | 1.6µM* | -73%
Cc1ccc(Nc2cc(-n3cccn3)ncn2)c(C)c1 | 0% | -1 | 2%[9.22 µM] | -4%
C=CC[C@@H](CC(=O)N[C@@H](CO)Cc1ccccc1)C(=O)NC[C@H](OC(=O)[C@@H](CC=C)Cc1ccc(F)cc1)c1ccccc1 | / | 0 | / | /
CCCN(CCC)c1ncnc2nc[nH]c12 | 0% | -10 | 7.9µM* | 5%
Cc1ccccc1CS(=O)(=O)Cc1ccc(C(=O)Nc2ccccc2C)o1 | / | 2 | / | /
O=C(Nc1ccccc1)N1CCC2(CC1)CCN(C(=O)c1cnccn1)CC2 | / | / | / | 3.5µM*
